# mHTT CaM bind = mHTT-calmodulin interaction abrogation; AID 1671202; AlphaScreen His-mHTT/GST-CaM binding, luminescence; inhibition, % at 15 µM; hit rate 3.6% among 190,000;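 further: 0% = both proteins with DMSO and 100% = one protein alone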
# Pf apPOL inh = Pf-apPOL DNA polymerase inhibition; Recombinant Pf-apPOL, molecular beacon fluorescence, 1.5 h; inhibition, % at 10 µM; hit rate 0.25% among 210,000; AID 1794808
# The depositor's hits bear a star; x = no result given. Shown are actives, neighbours in structure and some others; about 3.6% of the full set was active somewhere. No stated cut-off is given here; in the data, active means inhibition above about 50%; inactive means the rest.
SMILES,mHTT CaM bind,Pf apPOL inh
Cn1cc(CC(=O)NCc2ccc(F)cc2)c2cccnc21,-10,-3
Cc1cccc(Nc2nc(-c3cccnc3)cs2)c1,8,-4
O=C(c1nccc2ccccc12)N1CCc2nc3cc(-c4ccccc4)[nH]n3c(=O)c2C1,56*,0
CSc1cccc2sc(N(CC3CCCO3)C(=O)c3ccc4c(c3)OCCO4)nc12 (stereo not drawn),2,-1
CCOc1ccc(C(=O)Nc2ccc(OC)c(OC)c2)cc1,1,-1
Cc1nc(N2CCCC2)c2cnn(-c3ccccc3Cl)c2n1,-1,-1
O=[N+]([O-])c1ccc(-c2noc(-c3ccnc(Cl)c3)n2)o1,3,-8
COc1ccc(NC(=O)CS(=O)(=O)c2cn(Cc3ccccc3Cl)c3ccccc23)cc1,17,-3
CCOC(=O)C1C(=O)C=C(c2cccs2)CC1c1ccc(C)cc1 (stereo not drawn),-2,4
CNc1cc(Nc2ccc(C)cc2)c2c3c(onc13)-c1ccccc1C2=O,95*,2
CCOC(=O)/C=C1\CN(Cc2ccccc2)S(=O)(=O)c2ccc(C(F)(F)F)cc21,20,34
Cc1cc(NC(=O)C(=O)NCc2ccncc2)ccc1Br,1,-10
COc1ccc(C2CC(=O)Oc3cc(OC)ccc32)cc1 (stereo not drawn),0,-2
CCOc1ccc(/C=C2\Sc3ccccc3C2=O)cc1,1,2
CC(=O)C1=C(C)NC(SCC(=O)c2ccc(Cl)c(Cl)c2)=C(C#N)C1c1ccco1 (stereo not drawn),54*,2
O=C1CCCC2=C1C(c1cccs1)C1=C(N2)c2ccccc2C1=O (stereo not drawn),31,2
COc1cccc(C2CC(c3cc(C)ccc3C)=NN2C(=O)CN2CCOCC2)c1 (stereo not drawn),47,-8
COC(=O)c1sccc1NC(=O)N1CC2CC1CC2NC(=O)c1ccccc1 (stereo not drawn),11,-5
CCN1CCN(CCCc2ccccc2)CC1,-2,-7
CC(C)(C)C1=CC(=NS(=O)(=O)c2ccc(F)cc2)C=C(C(C)(C)C)C1=O,1,-6
Cc1cccc(OCCn2c(CCO)nc3ccccc32)c1C,3,-10
CC(C)Cn1cc2c3c(cccc31)CN(C(=O)c1ccncc1)CC2,55*,-1
COc1cccc(-c2nc(C3CCN(C(=O)C4COc5ccccc5O4)CC3)no2)c1 (stereo not drawn),87*,1
Cn1nc(-c2nc(-c3ccccc3F)no2)c2c1CCN(C(=O)c1ccncc1)C2,3,-2
Cc1ccc(C)c(-c2csc(Nc3ccc(Cl)cc3)n2)c1,67*,-5
SMILES,mHTT CaM bind,Pf apPOL inh
CCN1CCN(C(=O)c2cnn(-c3ccc(Cl)c(Cl)c3)c2C(C)C)CC1,39,-21
COc1ccc(OC)c(CCC(=O)O)c1,-7,-9
Cc1scc2nc(C(=O)NCc3ccc(F)cc3)nc(N(C)C)c12,87*,-16
Cc1ccc(C2CC(c3cccs3)=NN2C(=O)CN(C)C(=O)C2CCC2)cc1 (stereo not drawn),51*,-2
CN(C)CCNC(=O)c1cc2c(n1C)CCN(Cc1ccccc1)C2,5,-3
O=C1CCCC2=C1C(c1ccncc1)n1nc(-c3cccc(Cl)c3)nc1N2 (stereo not drawn),55*,-3
CCN(Cc1ccncc1)C(=O)c1ccc(-c2cccc(Cl)c2)s1,75*,-4
COc1ccc(N2C=C(C#N)S(=O)(=O)c3ccc(Cl)cc32)c(C)c1,-6,-4
CCOC(=O)N1CCC2(CC1)N=C(c1ccc(C)cc1)CC(c1cc(Cl)ccc1O)N2 (stereo not drawn),3,3
CC(C)CC1C(=O)N(Cc2cn(Cc3ccco3)nn2)CCS(=O)(=O)N1Cc1ccc(-c2ccc(F)nc2)cc1 (stereo not drawn),60*,-6
COc1ccc(-c2nnc(Nc3ccc(OC)c(C(N)=O)c3)c3ccccc23)cc1,60*,-5
NS(=O)(=O)c1ccc(NC(=S)Nc2cccc(Cl)c2Cl)cc1,x,-4
Cc1ccc2c(c1)NC(C)(C)c1ssc(=Nc3ccc(Cl)cc3Cl)c1-2,62*,x
CC(=O)C1=C(C)NC(SCC(=O)c2ccc(Cl)cc2)=C(C#N)C1c1cccc([N+](=O)[O-])c1 (stereo not drawn),38,-7
COc1ccc2oc(=Nc3ccc(F)cc3F)c(C(=O)NC(C)=O)cc2c1,2,-4
CSc1ccc(CNC(=O)c2cn3cc(Cl)ccc3n2)cc1,2,-1
O=C(NCc1ccccc1)c1ccc(NC(=O)N2CC3CCCN3c3ccccc32)cc1 (stereo not drawn),19,2
Cc1c(Br)cc2nsnc2c1C,x,-11
Cc1nc(-c2nnc(SCc3ccccc3)n2-c2cccc(F)c2)cs1,x,-1
CC1=C(C#N)C(=O)NC(=O)/C1=C\c1ccc(-c2cc([N+](=O)[O-])ccc2Cl)o1,1,12
CC(C)c1cc(C(=O)N2CCCC2c2ccc(F)cc2)no1 (stereo not drawn),-15,-1
CCN1c2cc(C)ccc2-n2cccc2C12CCN(C(=O)NCC1CCCO1)CC2 (stereo not drawn),65*,2
CCCCS(=O)(=O)N1CCC(c2nc3cccnc3n2CC)C1 (stereo not drawn),-1,-3
CCc1[nH]nc(-c2ccccc2)c1NC(=O)CC1CCCC1,98*,72*
O=C(Nc1ccc(I)cc1)c1cc2cc(Br)ccc2oc1=O,1,2
SMILES,mHTT CaM bind,Pf apPOL inh
O=C(Nc1ccc(F)cc1)C1CCCN(C(=O)c2cccc(C(F)(F)F)c2)C1 (stereo not drawn),26,-6
Cn1cnc2ccc(-c3noc(Cc4cccs4)n3)cc21,9,0
Brc1ccc(-c2cc3ccccn3c2)cc1,38,0
Cn1nc(-c2ccccc2)cc1C(=O)NCCn1nc(-c2ccc(Cl)cc2)ccc1=O,-6,-8
CCOc1cc2c(c([N+](=O)[O-])c1)NC(C1CC=CCC1)C1CC=CC21 (stereo not drawn),71*,3
COc1ccc(C=CC#N)c(Cl)c1OC,x,-12
CCc1ccccc1N1CCN(C(=O)c2ccc(Cl)cc2Cl)C(C)C1=O (stereo not drawn),12,0
COc1ccc(OC)c(COCC(O)CN2CCCCCC2)c1 (stereo not drawn),1,-2
Cc1cc(Sc2ncnc(N)c2[N+](=O)[O-])nc(C)n1,-2,-1
Cc1ccccc1OCC(=O)N1CCCC2(C1)Nc1ccccc1NC2=NC(C)(C)C (stereo not drawn),75*,6
NNc1ncnc2sc3c(c12)CCN(Cc1ccccc1)C3,90*,0
O=C(CCc1nnc(-c2cccc(F)c2)[nH]c1=O)NC1CCCC1,4,0
Nc1nc(-c2cc3cc(Cl)cc(Cl)c3oc2=O)cs1,-16,0
Cc1ccc(C2CC(c3cccn3C)=NN2C(=O)CN(C)C(=O)C2CCC2)cc1 (stereo not drawn),54*,-8
COc1cccc(/C=C2\CS/C(=C\c3cccc(OC)c3OC)C2=O)c1OC,53*,-4
COc1ccc2c(c1)CN(c1ccc(C)cc1)CO2,53*,0
COc1cc(/C=C(\C#N)c2ccc([N+](=O)[O-])cc2)ccc1O,38,-2
Cc1nc2c(C(=O)NC3CCCCC3)cnn2c(C)c1Cc1cccc(Br)c1,43,-4
NC(=O)c1oc2ccccc2c1NC(=O)C1CCCN1S(=O)(=O)c1ccc(F)cc1 (stereo not drawn),67*,-6
Clc1ccc2c(c1)SS(Cl)=N2 (stereo not drawn),55*,x
CCC(Sc1nnnn1-c1ccccc1)C(=O)Nc1nc2ccccc2s1 (stereo not drawn),52*,-6
O=C1c2cccc(Cl)c2C(=O)c2cccc(Cl)c21,3,-4
COc1ccc2c(c1)-c1c(ssc1=S)C(C)(C)N2,88*,x
